{"source": "PubChem BioAssay AID729", "about": "(The Scripps Research Institute Molecular Screening Center, 2007)", "note": "Screen size: about 97,000 compounds; about 450 (0.46%) were called active. Cut-off read from the data, not from the text of the source: active = activation above about 16%; inactive = the rest. The list comes from a sample in which actives are over-represented; it also holds similar structures and randomly drawn compounds."}
{"target": "Sphingosine 1-phosphate receptor 2 (Homo sapiens) (UniProt O95136)", "sequence (O95136 whole entry, looked up)": "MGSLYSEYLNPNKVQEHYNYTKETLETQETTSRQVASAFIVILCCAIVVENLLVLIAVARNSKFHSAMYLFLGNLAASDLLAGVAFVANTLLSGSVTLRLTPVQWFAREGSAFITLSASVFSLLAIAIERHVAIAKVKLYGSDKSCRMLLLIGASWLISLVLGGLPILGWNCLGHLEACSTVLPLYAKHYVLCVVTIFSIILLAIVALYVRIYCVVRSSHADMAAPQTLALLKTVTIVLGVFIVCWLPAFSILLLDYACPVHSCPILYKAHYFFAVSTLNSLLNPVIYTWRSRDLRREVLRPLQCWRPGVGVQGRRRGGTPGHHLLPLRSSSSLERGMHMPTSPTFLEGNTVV", "test": "activation of human S1P2 receptor – cell-based, primary screen (AID 729);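 note: 0% = vehicle low control and 100% = maximal reference agonist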", "conditions": "S1P2-expressing cell line, agonist reporter read-out; at 4.5 µM; stronger effect = higher value"}
{"smiles": "COc1ccccc1N1CC(C(=O)Nc2ccc(S(=O)(=O)N3CCOCC3)cc2)CC1=O", "note": "(stereo unspecified)", "activation": "-6.57% (inactive)"}
{"smiles": "CCCCNC(=O)C1CCCN(S(=O)(=O)c2ccc(S(=O)(=O)NCC(C)C)cc2)C1", "note": "(stereo unspecified)", "activation": "-2.41% (inactive)"}
{"smiles": "O=C(/C=C/c1cccs1)c1cc(Cl)ccc1OC(=O)N1CCOCC1", "activation": "-8.27% (inactive)"}
{"smiles": "O=C(CO/N=C/c1ccccc1O)NNC(=O)c1ccccc1Cl", "activation": "-5.77% (inactive)"}
{"smiles": "CC1(C)CC(=O)C(C=NCCC2=CCCCC2)=C(O)C1", "activation": "-6.14% (inactive)"}
{"smiles": "CCOC(=O)c1cc(C#N)c(N2CCCCC2)nc1-c1ccccc1", "activation": "-3.1% (inactive)"}
{"smiles": "COc1ccc2c(c1OC)C(=O)c1ccccc1C2=O", "activation": "-4.98% (inactive)"}
{"smiles": "O=C(Nc1ccccc1Cl)N1CCN(c2ccc3nncn3n2)CC1", "activation": "-1.47% (inactive)"}
{"smiles": "NC1=NC(=O)C2(COC(c3ccccc3Cl)OC2)S1", "note": "(stereo unspecified)", "activation": "-5.49% (inactive)"}
{"smiles": "Cc1ccc(-c2nnc(C)c(N3CC(C)OC(C)C3)n2)cc1", "note": "(stereo unspecified)", "activation": "-6.7% (inactive)"}
{"smiles": "CCn1c(SCC(=O)c2ccc3ccccc3c2)nnc1-c1cccs1", "activation": "-3.98% (inactive)"}
{"smiles": "CCOc1ccccc1C1C(C(=O)OC)=CN(C)C=C1C(=O)OC", "activation": "25.5% (active)"}
{"smiles": "CCCCNC(=O)CCNC(=O)c1ccc(C(C)(C)C)cc1", "activation": "-3.72% (inactive)"}
{"smiles": "CCCn1c(=NC(C)=O)c(C(=O)OCC)cc2c(=O)n3ccccc3nc21", "activation": "14.5% (inactive)"}
{"smiles": "Cc1sc2nc(SCC(N)=O)n(C)c(=O)c2c1C", "activation": "-6.32% (inactive)"}
{"smiles": "Cc1ccc(/C=N/NC(=O)C2=NNC(c3ccccc3)(c3ccccc3)C2)c(O)c1", "activation": "2.35% (inactive)"}
{"smiles": "Fc1ccc(CNc2nc3ccccc3n3nnnc23)cc1", "activation": "-7.16% (inactive)"}
{"smiles": "COc1ccc(CSc2nc(N3CCOCC3)c3c(c2C#N)CC(C)(C)OC3)cc1", "activation": "-4.98% (inactive)"}
{"smiles": "CCOc1c2ccc(C(=O)NCc3ccc4c(c3)OCO4)cc2nn1C", "activation": "-2.43% (inactive)"}
{"smiles": "CC(C)(C)C(=O)Cn1c(NCCO)nc2ccccc21", "activation": "0.17% (inactive)"}
{"smiles": "O=C(Cc1ccc2c(c1)CCCC2)Nc1ccccc1Cl", "activation": "-3.38% (inactive)"}
{"smiles": "COc1ccc2c(c1OC)C(=O)N(c1ncn[nH]1)C2", "activation": "16.5% (active)"}
{"smiles": "Cc1ccc(C2C(C#N)C(C#N)N3CCCN23)cc1", "note": "(stereo unspecified)", "activation": "-4.89% (inactive)"}
{"smiles": "CCCc1nc2oc3c(OCC)ncnc3c2c2c1COC(C)(C)C2", "activation": "-0.19% (inactive)"}
{"smiles": "Cc1ccc(S(=O)(=O)Nc2nc(C)cc(-n3nc(C)cc3C)n2)cc1", "activation": "-3.06% (inactive)"}
{"smiles": "Cc1ccc(-c2nc(C)sc2CC(=O)O)cc1", "activation": "-2.07% (inactive)"}
{"smiles": "FC(F)(F)c1cccc(-c2cc3ccccc3nc2N2CCCC2)c1", "activation": "-10.1% (inactive)"}
{"smiles": "C=CCn1c(N)c(C(=O)OCC(C)C)c2nc3ccccc3nc21", "activation": "-4.83% (inactive)"}
{"smiles": "CCn1cc(C(=O)NCc2ccc3c(c2)OCO3)c2cc(OC)c(OC)cc2c1=O", "activation": "14.1% (inactive)"}
{"smiles": "CNc1nc(SC)nc(N(C#N)CC(=O)OC)n1", "activation": "-6.48% (inactive)"}
{"smiles": "COc1ccc(N(CC(=O)N/N=C/c2cccs2)S(=O)(=O)c2ccc(OC)c(OC)c2)cc1", "activation": "-7.16% (inactive)"}
{"smiles": "O=C(Cc1ncc(C(F)(F)F)cc1Cl)Nc1cccc(Br)c1", "activation": "-3.95% (inactive)"}
{"smiles": "Cc1nn(C)cc1C(=O)NNC(=S)Nc1ccc(Cl)cc1", "activation": "-6.95% (inactive)"}
{"smiles": "Cc1nc(C)c(C(=O)N(c2ccc(C)c(C)c2)C(C(=O)NCc2ccco2)c2ccccc2)s1", "note": "(stereo unspecified)", "activation": "-5.57% (inactive)"}
{"smiles": "CN(C)CCCn1c(N)c(C#N)c2nc(C#N)c(C#N)nc21", "activation": "12.8% (inactive)"}
{"smiles": "O=[N+]([O-])c1ccc(Oc2ccc(F)cc2Br)c2ccncc12", "activation": "-12.3% (inactive)"}
{"smiles": "COC(=O)c1cc2nc(-c3ccccc3)cc(C(F)(F)F)n2n1", "activation": "-1.4% (inactive)"}
{"smiles": "Cc1ccc(-n2c(=O)c(C#N)cc3c(=O)n4ccccc4nc32)cc1C", "activation": "5.21% (inactive)"}
{"smiles": "COc1ccccc1/C=C/C1=NC(=C\\N(C)C)/C(=O)O1", "activation": "3.03% (inactive)"}
{"smiles": "COc1ccc(C2C(C(C)=O)=C(O)C(=O)N2c2nccs2)cc1", "note": "(stereo unspecified)", "activation": "-0.54% (inactive)"}
{"smiles": "CC(CN1CCOCC1)c1ccccc1", "note": "(stereo unspecified)", "activation": "-0.64% (inactive)"}
{"smiles": "CC(=O)C1=C(C)NC(C)=C(C(C)=O)C1c1cn(-c2ccccc2)nc1-c1cccs1", "activation": "-8.95% (inactive)"}
{"smiles": "O=C(c1cc2c(s1)CCC2)N1CCN(c2ccccc2)CC1", "activation": "-4.17% (inactive)"}
{"smiles": "CSc1nc(-c2ccco2)nn1C(=O)CCc1ccccc1", "activation": "-4.35% (inactive)"}
{"smiles": "CCOc1c(Cl)cc(/C=N/O)cc1OC", "activation": "-3.93% (inactive)"}
{"smiles": "COCCNC(=O)Cn1cc(C(=O)c2cccs2)c2ccccc21", "activation": "-4.41% (inactive)"}
{"smiles": "CSc1nc2ccccc2cc1/C=C(\\C#N)c1ccc(Cl)cc1Cl", "activation": "19.8% (active)"}
{"smiles": "Cc1nnc(SCCCn2c(N3CCCCC3)nc3c2c(=O)[nH]c(=O)n3C)s1", "activation": "-7% (inactive)"}
{"smiles": "COc1ccccc1C(c1nnnn1C(C)(C)C)N1CCN(Cc2ccccc2)CC1", "note": "(stereo unspecified)", "activation": "-7.69% (inactive)"}
{"smiles": "CC1(C)Cc2c(C#N)c(SCc3nc4ccccc4[nH]3)nc(N3CCOCC3)c2CO1", "activation": "31% (active)"}
{"smiles": "COc1cccc(N=c2oc3c(C)ncc(CO)c3cc2C(N)=O)c1", "activation": "-4.4% (inactive)"}
{"smiles": "O=C1/C(=C/c2cccs2)CCc2ccccc21", "activation": "-5.98% (inactive)"}
{"smiles": "CCc1ccc2c(c1)C1(NN=C(c3ccccc3)S1)C(=O)N2", "note": "(stereo unspecified)", "activation": "-1.92% (inactive)"}
{"smiles": "O=C(CN1CCN(S(=O)(=O)c2ccc3ccccc3c2)CC1)NC(=O)NC1CCCCC1", "activation": "-7.63% (inactive)"}
{"smiles": "C/C(=N\\NS(=O)(=O)c1cccc([N+](=O)[O-])c1)c1cc2ccccc2o1", "activation": "-4.08% (inactive)"}
{"smiles": "CCCc1nc2sc3c(c2c(=O)n1NC(=O)CCCl)CCCC3", "activation": "-7.02% (inactive)"}
{"smiles": "COc1ccc(N2CCN(C(=O)CCc3nc(-c4ccc(C)cc4)no3)CC2)cc1", "activation": "-1.72% (inactive)"}
{"smiles": "O=C(NCCc1ccccc1)c1ccc(NC2=NC3CS(=O)(=O)CC3S2)cc1", "note": "(stereo unspecified)", "activation": "0.04% (inactive)"}
{"smiles": "CCOC(=O)c1sc(NC(=O)C(CC)Sc2nccn2C)nc1C", "note": "(stereo unspecified)", "activation": "-5.49% (inactive)"}
{"smiles": "CCC(C)NC(=O)c1c(N)n(/N=C/c2cccs2)c2nc3ccccc3nc12", "note": "(stereo unspecified)", "activation": "11.4% (inactive)"}
{"smiles": "CCOc1ccccc1NC(=O)c1cccnc1", "activation": "-2.14% (inactive)"}
{"smiles": "Cc1c(Nc2nc3ccccc3nc2NS(=O)(=O)c2cccs2)c(=O)n(-c2ccccc2)n1C", "activation": "-4.46% (inactive)"}
{"smiles": "O=C(CN1CCSCC1)N/N=C/c1ccc(F)cc1F", "activation": "-0.59% (inactive)"}
{"smiles": "Cc1sc(NC(=O)C2C3CCC(O3)C2C(=O)O)c(C(=O)OC(C)C)c1-c1ccc(Cl)cc1", "note": "(stereo unspecified)", "activation": "-9.04% (inactive)"}
{"smiles": "CCc1ccc(NC(=O)CN2C(=O)CSC2=O)cc1", "activation": "-3.93% (inactive)"}
{"smiles": "Cn1cnc([N+](=O)[O-])c1Nc1ccccc1O", "activation": "-3.11% (inactive)"}
{"smiles": "O=C(Oc1ccc([N+](=O)[O-])cc1)c1ccc2ccccc2n1", "activation": "-2.37% (inactive)"}
{"smiles": "COc1cc2c(cc1OC)C(C(=O)NCc1ccco1)C1c3ccccc3CCN1C2=O", "note": "(stereo unspecified)", "activation": "-4.83% (inactive)"}
{"smiles": "CC(C)C(C)NC(=O)COc1ncnc2ccccc12", "note": "(stereo unspecified)", "activation": "-3.57% (inactive)"}
{"smiles": "O=C(Cn1cnc2ccccc2c1=O)NCC1COc2ccccc2O1", "note": "(stereo unspecified)", "activation": "-3.16% (inactive)"}
{"smiles": "COc1ccc(/C=N/Nc2nc3ccccc3c(=O)[nH]2)cc1", "activation": "-4.61% (inactive)"}
{"smiles": "CNC(=O)CN1C(=O)c2ccccc2S1(=O)=O", "activation": "-1.63% (inactive)"}
{"smiles": "COc1cc(C2C(C(=O)OCCC#N)=C(C)NC3=C2S(=O)(=O)c2ccccc23)cc(OC)c1OC", "note": "(stereo unspecified)", "activation": "26.2% (active)"}
{"smiles": "Cc1nn(CC(=O)Nc2nc3ccccc3s2)c(C)c1[N+](=O)[O-]", "activation": "-7.14% (inactive)"}
{"smiles": "Cc1ccc(-n2cc3ccc([N+](=O)[O-])cc3n2)cc1", "activation": "-0.28% (inactive)"}
{"smiles": "CO/N=C/c1ccc(N2CCN(C(=O)c3cccc(Cl)c3)CC2)c([N+](=O)[O-])c1", "activation": "-3.08% (inactive)"}
{"smiles": "CCOC(=O)c1nc(Nc2ccc(C(=O)OC)cc2)c2ccccc2n1", "activation": "-2.78% (inactive)"}
{"smiles": "O=C1CSC(c2cccc(F)c2)N1c1ccc(O)cc1", "note": "(stereo unspecified)", "activation": "-7.24% (inactive)"}
{"smiles": "CSc1nc(N)c(C#N)c(-c2ccccc2Cl)c1C#N", "activation": "-7.07% (inactive)"}
{"smiles": "CS(=O)(=O)Nc1ccc(C(=O)N2CCCC2)cc1", "activation": "-1.67% (inactive)"}
{"smiles": "COC(=O)c1cc(OC)c(OC)cc1NC(=O)CSc1ccc(C)cc1", "activation": "-4.04% (inactive)"}
{"smiles": "COC(=O)c1ccccc1Oc1c(F)c(F)nc(N2CCOCC2)c1F", "activation": "-3.44% (inactive)"}
{"smiles": "O=C(NCc1ccc(Cl)cc1)c1cc(=O)nc2sc(-c3ccccc3)nn12", "activation": "-3.55% (inactive)"}
{"smiles": "COc1ccc(SCc2noc(C(=O)NCC3CCCO3)c2C(=O)O)cc1", "note": "(stereo unspecified)", "activation": "-7.32% (inactive)"}
{"smiles": "Cc1ccc2oc(=O)c3cnn(CC(=O)N(Cc4ccco4)C4CCCCC4)c3c2c1", "activation": "-2.42% (inactive)"}
{"smiles": "O=c1[nH]c(-c2cccs2)nc2ccccc12", "activation": "71.4% (active)"}
{"smiles": "CN1CCN(C(=O)Cn2c(C(F)(F)F)nc3ccccc32)CC1", "activation": "-7.46% (inactive)"}
{"smiles": "O=C(Cc1ccccc1)N/N=C/c1ccc(Cl)cc1Cl", "activation": "2.34% (inactive)"}
{"smiles": "CCCc1nnc(NC(=O)CN2C(=O)c3ccccc3S2(=O)=O)s1", "activation": "-3.54% (inactive)"}
{"smiles": "C=CCn1c2ccccc2c2nnc(SC(CC)C(=O)Nc3nc(C)c(C(=O)OCC)s3)nc21", "note": "(stereo unspecified)", "activation": "21.9% (active)"}
{"smiles": "OC(C#CCN1CCOCC1)(c1ccccc1)C1CCCCC1", "note": "(stereo unspecified)", "activation": "-4.7% (inactive)"}
{"smiles": "Cc1ccc(C(=O)N2CCCC2)c(F)c1F", "activation": "-3.27% (inactive)"}
{"smiles": "O=c1oc2c(Cl)cc(Cl)cc2cc1-c1nnc(Nc2ccccc2F)s1", "activation": "-0.35% (inactive)"}
{"smiles": "O=C(O)c1cc2ccccc2c(=O)s1", "activation": "-6.32% (inactive)"}
{"smiles": "CCN(CC)CCCNC(=O)CCc1ccccc1", "activation": "-2.5% (inactive)"}
{"smiles": "CN(c1cccc(NC(=O)Nc2ccc(Cl)cc2)c1)S(C)(=O)=O", "activation": "-3.59% (inactive)"}
